Results: PubChem BioAssay (Tox21)
“And” between values parts separate entries of the source, which are not always exact repeats. Equal entries are not always repeated. Inconclusive results are not listed. Where a structure was tested more than once in an assay, its records may differ in their call. The source made the active and inactive calls. Unless noted, calls follow the shape of the dose curve; as a rule, active = well fitted curve in the direction sought with a large enough effect in the repeat runs; inconclusive = weak or mixed curves; inactive = no such curve, though single readings can be large; an effect the other way counts as inactive or inconclusive.

Columns and labels:
[1] = qHTS assay to identify small molecule agonists of the NFkB signaling pathway (AID 1159509; active = well fitted curve in the direction sought with a large enough effect in the signal ratio in the repeat runs, not every such curve was filed as active; the % refers to the signal ratio; also: series mostly up to about 61 µM)
Summary of the method: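 Readout: FRET fluorescence, 405 nm excitation, 460/530 nm emission; beta-lactamase expression disrupts FRET. Cells: ME-180 stably carrying NF-kB-driven bla reporter. Compound exposure 5 hr, 37 C, 5% CO2.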

[2] = qHTS assay to identify small molecule antagonists of the retinoid-related orphan receptor gamma (ROR-gamma) signaling pathway - cell viability counter screen (AID 1159520); also: nearly all actives have a fitted effect of over 50% in size; also: potency is read from the fitted curve at half-maximal effect
Summary of the method: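 Cytotoxicity was read from cellular ATP (CellTiter-Glo luminescence) after 16 hr at 37 C with 1 uM doxycycline induction. The inducer was added 2 hr after compound transfer to Tet-on ROR gamma CHO cells.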

[3] = biological target: Nuclear receptor ROR-gamma (Homo sapiens) (UniProt P51449); test: qHTS assay to identify small molecule antagonists of the retinoid-related orphan receptor gamma (ROR-gamma) signaling pathway (AID 1159521; also: nearly all actives have a fitted effect of over 50% in size; also: potency is read from the fitted curve at half-maximal effect)
Summary of the method: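 Inducible-expression reporter assay: doxycycline (1 uM final) switched on RORγ in CHO cells bearing a ROR response element-luciferase construct, with test compounds present from 2 h beforehand. Decreased luminescence after 16 h defined antagonist activity.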

[4] = qHTS assay to identify small molecule agonists of the AP-1 signaling pathway - cell viability counter screen (AID 1159525; calls by dose curve; also: nearly all actives have a fitted effect of over 55% in size; also: potency is read from the fitted curve at half-maximal effect)
Summary of the method: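 Intracellular ATP by Cell Titer Glo luminescence (30 min, RT) in the same ME-180 AP-1-bla wells after the 5 h compound exposure at 37 °C. Normalised to tetra n-octyl ammonium bromide and DMSO controls.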

[5] = qHTS assay to identify small molecule agonists of the AP-1 signaling pathway (AID 1159526; calls by dose curve)
[6] = biological target: Retinoic acid receptor RXR-alpha (Homo sapiens) (UniProt P19793); test: qHTS assay to identify small molecule agonists of the RXR signaling pathway (AID 1159527; calls by dose curve; also: nearly all actives have a fitted effect of over 35% in size; also: potency is read from the fitted curve at half-maximal effect)
Chain of Retinoic acid receptor RXR-alpha (Homo sapiens) (P19793 whole entry, looked up): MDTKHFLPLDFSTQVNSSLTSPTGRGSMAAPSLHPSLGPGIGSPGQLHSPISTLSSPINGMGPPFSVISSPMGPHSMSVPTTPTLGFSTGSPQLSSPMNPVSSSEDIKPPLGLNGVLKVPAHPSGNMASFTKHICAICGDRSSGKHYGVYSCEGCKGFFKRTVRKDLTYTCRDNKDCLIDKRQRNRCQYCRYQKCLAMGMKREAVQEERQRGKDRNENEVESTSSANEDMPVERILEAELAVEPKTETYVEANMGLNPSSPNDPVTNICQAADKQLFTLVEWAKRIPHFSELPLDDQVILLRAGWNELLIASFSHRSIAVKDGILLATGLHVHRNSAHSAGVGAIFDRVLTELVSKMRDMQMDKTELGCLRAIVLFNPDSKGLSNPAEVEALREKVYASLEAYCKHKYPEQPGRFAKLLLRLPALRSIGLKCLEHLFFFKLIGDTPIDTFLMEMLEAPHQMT
Summary of the method: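 Compounds in DMSO were added to RXR-alpha-UAS-bla HEK 293T cells kept in 2% charcoal-stripped serum, and incubated 16 hr at 37 C with 5% CO2. Reporter signal came from a 2 hr B/G FRET substrate step.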

[7] = qHTS assay to identify small molecule agonists of the retinoic acid receptor (RAR) signaling pathway (AID 1159553); also: potency is read from the fitted curve at half-maximal effect
Summary of the method: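 In this cell-based screen, 1,000 C3RL4 cells per well were cultured overnight, dosed with test chemicals in DMSO for 6 hr, and assessed for RARE luciferase luminescence.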

[8] = qHTS assay to identify small molecule antagonists of the estrogen related receptor signaling pathway with the pleiotropic PPARgamma coactivator (PGC) cell viability counter screen (AID 1224822; also: series mostly up to about 46 µM)
Summary of the method: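 17.5 h compound treatment of PGC/ERR cells at 37 C; readout CellTiter-Fluor fluorescence; run alongside the PGC/ERR antagonist screen to flag cytotoxic compounds.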

[9] = qHTS assay to identify small molecule agonists of the NFkB signaling pathway - cell viability counter screen (AID 1159515; calls by dose curve; also: series mostly up to about 61 µM; nearly all actives have a fitted effect of over 55% in size)
Summary of the method: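 Tox21 library compounds were tested for cytotoxicity against NFkB-bla ME-180 cells during a 5 hr exposure at 37 C. CellTiter-Glo luminescence served as the viability read-out.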

[10] = qHTS assay to identify small molecule agonists of the endoplasmic reticulum stress response signaling pathway (AID 1159516; active = well fitted activation curve with a large enough effect in the signal ratio in the repeat runs, not every such curve was filed as active; the % refers to the signal ratio)
Summary of the method: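 Fluorescence at 460 and 530 nm (405 nm excitation) reports beta-lactamase from an ER stress response element in HeLa cells treated 5 hr at 37 C.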

[11] = qHTS assay to identify small molecule agonists of the endoplasmic reticulum stress response signaling pathway - cell viability counter screen (AID 1159517; calls by dose curve; also: series mostly up to about 61 µM; nearly all actives have a fitted effect of over 50% in size)
Summary of the method: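 After overnight attachment, ESRE-bla HeLa cells were treated with Tox21 library compounds for 5 hr. CellTiter-Glo luminescence, read 30 min post-addition at room temperature, reported viability.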

[12] = qHTS assay to identify small molecule agonists of the RXR signaling pathway - cell viability counter screen (AID 1159529); also: nearly all actives have a fitted effect of over 50% in size; also: potency is read from the fitted curve at half-maximal effect
Summary of the method: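 Counter screen: CellTiter-Glo luminescence. Cells: RXR-alpha-UAS-bla HEK 293T. Medium: 2% charcoal-stripped FBS. Treatment: 16 h, 37 C. Reagent incubation: 30 min, RT.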

[13] = qHTS assay to identify small molecule antagonists of the retinoid acid receptor (RAR) signaling pathway - cell viability counter screen (AID 1159551); also: nearly all actives have a fitted effect of over 35% in size; also: potency is read from the fitted curve at half-maximal effect
Summary of the method: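 In this counter screen, the RARE-luciferase line C3RL4 was exposed for 6 h at 37 C and 5% CO2 to compounds with retinol at 1 uM final. Cellular ATP, read by luminescence, served as the viability measure.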

[14] = qHTS assay to identify small molecule antagonists of the vitamin D receptor (VDR) signaling pathway - cell viability counter screen (AID 743225); also: nearly all actives have a fitted effect of over 50% in size; also: potency is read from the fitted curve at half-maximal effect
Summary of the method: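 Same-well multiplex: following 16 h treatment of HEK 293T cells carrying a UAS-driven beta-lactamase reporter with compound and agonist (3 nM final), and a 2 h FRET substrate step, CellTiter-Glo was added and luminescence read after 30 min.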

[15] = qHTS assay to identify small molecule antagonists of the retinoic acid receptor (RAR) signaling pathway (AID 1159552; also: nearly all actives have a fitted effect of over 50% in size; also: potency is read from the fitted curve at half-maximal effect)
Summary of the method: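 Antagonism of retinol-induced RARE reporter activity was measured in C3RL4 cells. Exposure to compounds and 1 uM final retinol lasted 6 hr at 37 C, with luminescence as endpoint.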

[16] = qHTS assay to identify small molecule antagonists of the estrogen related receptor (ERR) signaling pathway (AID 1224819)
Summary of the method: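 Seed ERR cells 2,000/well; rest 6 h at 37 C/5% CO2; pin compounds in DMSO; incubate 18 h at 37 C; add One-Glo; wait 30 min at room temperature; measure luminescence.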

[17] = system: estrogen-related receptor alpha (ERRalpha) with PGC-1alpha coactivator, human; test: qHTS assay to identify small molecule antagonists of the estrogen related receptor signaling pathway with the pleiotropic PPARgamma coactivator (PGC) (AID 1224821; calls by dose curve)
Summary of the method: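 PGC/ERR reporter cells; 6 h pre-incubation 37 C/5% CO2; pin-tool compound in DMSO, 18 h 37 C; One-Glo added, 30 min RT; luminescence read. qHTS antagonist mode.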

[18] = qHTS assay to identify small molecule agonists of the vitamin D receptor (VDR) signaling pathway - cell viability counter screen (AID 743224); also: nearly all actives have a fitted effect of over 50% in size; also: potency is read from the fitted curve at half-maximal effect
Summary of the method: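 CellTiter-Glo viability readout on VDR-bla cells, measured after 16 h of compound treatment at 37C in the same wells.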

[19] = qHTS assay to identify small molecule antagonists of the estrogen related receptor (ERR) signaling pathway - cell viability counter screen (AID 1224818); also: series mostly up to about 46 µM
Summary of the method: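 Viability of ERR cells, CellTiter-Fluor fluorescence; 17.5 h compound exposure at 37 C, DMSO vehicle; 30 min reagent incubation at 37 C/5% CO2.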

[20] = qHTS assay to identify small molecule agonists of the estrogen related receptor (ERR) signaling pathway (AID 1224820)
Summary of the method: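 Luminescence readout (One-Glo, 30 min RT) from NTP-supplied ERR cell line exposed to compounds for 18 h at 37 C. Cells seeded 2,000 per well and pre-incubated 6 h before pin-tool compound transfer.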

Measured: Potency

Nc1ccc([N+](=O)[O-])cc1O
inactive: [1] | [2] | [3] | [4] | [5] | [6] | [7] | [8]

CC(=O)Nc1c(I)c(NC(C)=O)c(I)c(C(=O)O)c1I
inactive: [9] | [10] | [11] | [2] | [3] | [4] | [5] | [6] | [12] | [13] | [7]

C1CCC(C(CC2CCCCN2)C2CCCCC2)CC1 (stereo unspecified)
active: [14] 21.3 µM | [2] 26.6 µM | [4] 23.9 µM | [12] 23.9 µM | [13] 29.8 µM | [15] 9.44 µM
inactive: [1]

Nc1ccc(O)c([N+](=O)[O-])c1
inactive: [1] | [2] | [4] | [12] | [13] | [15] | [16] | [17] | [8]
active: [3] 8.63 µM | [6] 7.76 µM

CC12CCC(CC1)C(C)(C)O2
not listed: [1] | [8] | [14] | [16] | [17] | [19] | [20]
inactive: all other assays above

C1=CC2C3C=CC(C3)C2C1 (stereo unspecified)
not listed: [5] | [6] | [9] | [10] | [11] | [14] | [15]
inactive: all other assays above

Nc1c(N=Nc2ccc(-c3ccc(N=Nc4cc(S(=O)(=O)O)c5ccccc5c4N)cc3)cc2)cc(S(=O)(=O)O)c2ccccc12
inactive: [14] | [1] | [4] | [6] | [12] | [15] | [7]
active: [13] 17.2 µM

COc1ccc2cc(S(=O)(=O)N[C@H](CC(=O)N[C@H](Cc3ccc(CN4[C@H](C)CCC[C@@H]4C)cc3)C(=O)N(C)C(C)C)c3ccc4c(c3)OCO4)ccc2c1
active: [18] 52 µM | [14] 20.7 µM | [3] 13 µM | [12] 2.32 µM | [15] 51.6 µM
inactive: [1] | [7]

CCCCC1(COC(=O)CCC(=O)O)C(=O)N(c2ccccc2)N(c2ccccc2)C1=O
not listed: [1] | [8] | [16] | [17] | [19] | [20]
inactive: all other assays above

NC(=O)n1c(O)c(C(=O)c2cccs2)c2cc(Cl)ccc21
active: [3] 6.68 µM
inactive: [1] | [11] | [4] | [5] | [13] | [15] | [7]

CCCCOC(=O)c1ccc(O)cc1
active: [7] 27.3 µM
not listed: [1] | [8] | [10] | [16] | [17] | [19] | [20]
inactive: all other assays above

NC(=O)c1cccnc1
inactive: [14] | [9] | [10] | [11] | [2] | [3] | [4] | [5] | [6] | [12] | [13]

CCN(CC)C(=O)c1cccc(C)c1
not listed: [1] | [8] | [10] | [16] | [17] | [19] | [20]
inactive: all other assays above

CC(=O)C(=O)O
inactive: [9] | [11] | [2] | [3] | [4] | [5] | [6] | [12] | [13] | [15] | [7]

CN(N=O)C(=O)N[C@@H]1[C@@H](O)[C@H](O)[C@@H](CO)O[C@@H]1O
not listed: [1] | [8] | [10] | [14] | [16] | [17] | [19] | [20]
inactive: all other assays above

CN1[C@@H]2CC(OC(=O)[C@H](CO)c3ccccc3)C[C@H]1[C@@H]1O[C@@H]12 (stereo partly specified)
inactive: [18] | [14] | [9] | [10] | [11] | [2] | [3] | [4] | [5] | [12] | [13]

NC1CCCCC1
not listed: [1] | [8] | [10] | [16] | [17] | [19] | [20]
inactive: all other assays above

CN(C)C(=O)Nc1ccc(Cl)c(Cl)c1
inactive and 19.5 µM (active): [6]
not listed: [1] | [8] | [10] | [14] | [16] | [17] | [19] | [20]
inactive: all other assays above
